Measurements taken from PubChem BioAssay AID588790 (National Center for Advancing Translational Sciences (NCATS), 2011).
Hit rate of the full screen: of about 1,200 compounds, about 85 (7%) were called active. The sample holds actives, similar compounds and a random draw of the others, so the mix is not that of the screen. A number with no mark means an inactive call. The call rests on the fitted dose curve.

Target: Beta-2 adrenergic receptor (Homo sapiens) (UniProt P07550)
Test: qHTS assay of beta-arrestin-biased ligands of beta2-adrenergic receptor: Hit Validation with GloSensor; on activation: 0% is about no effect
Settings: W9-Glo22F cells, GloSensor cAMP luminescence, beta2AR agonism; activation: at 46.1 µM (top of the series)
Outline: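 W9-Glo22F cells plated and incubated overnight at 37 deg C, 5% CO2, then compounds pinned in. GloSensor reagent added, 10 min at room temperature, luminescence read.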
Potency means the concentration at half of the fitted maximal effect.

Chain of Beta-2 adrenergic receptor (Homo sapiens) (P07550 whole entry, looked up): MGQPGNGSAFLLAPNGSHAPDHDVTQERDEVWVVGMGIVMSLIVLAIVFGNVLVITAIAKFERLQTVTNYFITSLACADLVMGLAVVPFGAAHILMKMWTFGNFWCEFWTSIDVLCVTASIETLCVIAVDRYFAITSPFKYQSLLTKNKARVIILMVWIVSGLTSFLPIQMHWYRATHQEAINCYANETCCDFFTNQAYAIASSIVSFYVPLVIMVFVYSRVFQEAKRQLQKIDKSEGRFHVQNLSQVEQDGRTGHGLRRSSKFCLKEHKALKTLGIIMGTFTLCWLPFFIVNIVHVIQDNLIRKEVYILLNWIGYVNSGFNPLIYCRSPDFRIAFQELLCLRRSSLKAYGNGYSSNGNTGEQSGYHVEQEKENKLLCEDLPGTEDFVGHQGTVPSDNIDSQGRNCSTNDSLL

SMILES	Potency	activation [%]
Cc1ccc(Nc2nc(CSc3nnc(-c4ccccc4C)n3C)cs2)cc1	–	0.306
COc1ccccc1NS(=O)(=O)c1ccc(NC(=O)Cc2cccs2)cc1	32.6 µM (active)	–
COC(=O)CSc1ccc2nnc(-c3ccc(OC)c(OC)c3)n2n1	25.9 µM (active)	–
CCCN(CC(=O)Nc1ccc(Cl)cc1Cl)C(=O)/C=C/c1ccco1	–	-2.33
COc1c(O)cc(O)c2c(=O)cc(-c3ccccc3)oc12	–	6.12
CC1CC(C)(C)n2c(O)c(N=NC(N)=S)c3cccc1c32 (stereo unspecified)	–	4.96
CC(=O)c1cccc(CN2CCN(CCC(C)C)C(CCO)C2)c1 (stereo unspecified)	–	0.153
NC(=S)n1[nH]c(-c2ccc([N+](=O)[O-])cc2)c(N=Nc2ccc(Cl)cc2)c1=O	–	-1.16
Cc1ccc(S(=O)(=O)N2CCN(C(C)C(=O)NCC(C)c3ccccc3)CC2)cc1 (stereo unspecified)	–	-1.16
COc1ccc(NC(=S)NC(=O)c2ccc3c(c2)OCCO3)cc1	–	-0.857
NC(=S)N=Nc1c(O)n(CCCl)c2ccccc12	25.9 µM (active)	–
CC1=NN(C(N)=S)C(=O)C1N=Nc1cccc(C)c1 (stereo unspecified)	–	0.153
CCOc1ccc(C(=O)Nc2ccccc2OC(F)F)cc1	–	0.153
CC(C)C(=O)COc1c2occc2cc2ccc(=O)oc12	13 µM (active)	–
COc1cccc(/C=N/Nc2nc(-c3cccnc3)nc3ccccc23)c1	–	-1.16
N#C/C(=C\c1ccncc1)c1nc2ccccc2o1	–	0.153
COc1ccc(Nc2cc(Nc3cccc(OC)c3)ncn2)cc1	–	4.96
CCOC(=O)NC(=S)Nc1ccc(C(C)(C)C)cc1	–	0.306
O=S(=O)(N1CCOCC1)N1CCOCC1	–	-1.16
COc1cccc(/C=N/Nc2ncc(C(F)(F)F)cc2Cl)c1O	25.9 µM (active)	–
CC(=O)Nc1ccc(NC(=O)Cn2nc(C(=O)Nc3ccc(C)cc3)ccc2=O)cc1	–	-1.16
Cc1cc(C)n(-c2nc(NC(C)(C)C)nc(NC(C)(C)C)n2)n1	–	-1.01
C=CCn1c(-c2ccccc2)c[nH]c1=S	–	-2.17
Cc1cc(C)nc(-n2nc(C)cc2NC(=O)CN2CCC(C)CC2)n1	29.1 µM (active)	–

SMILES	Potency	activation [%]
NC(=S)N/N=C/c1ccc(-c2cccc([N+](=O)[O-])c2)o1	20.6 µM (active)	–
CC(C)OC(=O)c1cn(-c2ccccc2)nc1-c1ccco1	23.1 µM (active)	–
COCCCN=C1NN=C(c2cc(C)n(-c3ccccc3)c2C)CS1	–	5.81
Cc1ccc(NC(=S)N2CCn3cccc3C2c2cccnc2)cc1 (stereo unspecified)	–	0.459
CNc1cc(C)nc(-n2nc(C)cc2C)n1	–	-2.33
NC(=S)N=Nc1c(O)n(Cc2ccc(F)cc2)c2ccccc12	–	2.33
CCCCCC1CC(/C(C)=N/NC(N)=O)OC1=O (stereo unspecified)	29.1 µM (active)	–
CCOc1ccc(CC(=O)Nc2ccc(S(=O)(=O)Nc3cc(C)on3)cc2)cc1OCC	–	-1.16
COc1cc(/C(C)=N/NC(=S)NC(C)C)cc(OC)c1OC	18.4 µM (active)	–
CCCCC(=O)N1CCCC(c2nc(-c3cccc(OC)c3)no2)C1 (stereo unspecified)	–	-1.16
O=[N+]([O-])c1cc(Cl)c(O)c2ncccc12	–	-1.16
O=C(CC(=O)Nc1cccc(F)c1)Nc1cccc(F)c1	–	0
COc1ccc(C(=O)C2CCCN(C/C=C/c3ccccc3OC)C2)c(OC)c1 (stereo unspecified)	18.4 µM (active)	–
CCCN=C1N(CC)C[C@@H]2[C@@H]3C(=O)N(C)C(=O)[C@@H]3[C@](CC)(C(=O)OC)N12	–	0
CC(C)N(Cc1cc2ccccc2[nH]c1=O)C(=O)C1CCCCC1	–	0.306
CC(NCCc1ccc(O)cc1)C(O)c1ccc(O)cc1 (stereo unspecified)	0.0116 µM (active)	–
C=CCn1c(O)c(N=NC(=S)Nc2ccccc2F)c2cc(S(=O)(=O)N3CCOCC3)ccc21	–	0
N#C/C(=C\c1ccc(Cl)cc1)c1nc2ccccc2o1	–	0
Cc1ccc(N=C2NC(=O)/C(=C/C=C/c3ccco3)S2)cc1	–	11.8
O=C(/C=C/c1ccccc1)Oc1cccc2cccnc12	–	-2.33
COc1ccc2cc1Oc1ccc(cc1)C[C@H]1c3cc(c(OC)cc3CCN1C)Oc1c(O)c(OC)cc3c1[C@H](C2)N(C)CC3	–	-1.16
O=C1c2ccccc2[C@@H]2C[C@@H](O)[C@H](Nc3cccc4ccccc34)CCN12	–	2.48
COc1ccc(NS(=O)(=O)c2ccc3oc(SC4CCOC4=O)nc3c2)cc1 (stereo unspecified)	–	-1.16
CC(/C=C/c1ccccc1)=N\NC(N)=S	–	0

SMILES	Potency	activation [%]
O=C(CSc1n[nH]c(=O)n1-c1cccnc1)N1CCOCC1	–	-1.16
Clc1ccccc1C1Nc2cccc3cccc(c23)N1	–	0
Cc1ccc(NC(=S)NC(NC(=O)c2ccccc2)C(Cl)(Cl)Cl)c(C)c1 (stereo unspecified)	–	-1.16
CCN1CCN(C(=S)NC(=O)c2cccc(Br)c2)CC1	–	-1.16
Oc1ccc(NCc2cccc(OCc3ccccc3)c2)cc1	–	0.153
COc1cccc(C2CC3(CC(C)(C)NC(=S)N3)Oc3cc(O)ccc32)c1 (stereo unspecified)	–	-2.33
NC(=S)NN=C(c1ccccc1)c1ccccc1	–	-1.16
Cc1nc(SCC(=O)N2CCOCC2)c2c3c(sc2n1)CCC3	–	4.96
Cc1cc(C)n(-c2nc(NC(C)C)nc(NC(C)C)n2)n1	–	1.16
O=C(NCCOc1cccnc1)C1CCC(=O)N(Cc2ccccc2F)C1 (stereo unspecified)	9.2 µM (active)	–
COCCNC(=S)N/N=C(\C)c1ccc(Cl)c(Cl)c1Cl	–	-1.16
Cc1ccc(S(=O)(=O)N(Cc2ccc(Cl)cc2)c2ccccc2C(=O)NCc2ccco2)cc1	–	-1.01
OCc1ccnc2c(O)cccc12	25.9 µM (active)	–
CN(C)C(=S)Nc1nc2ccccc2s1	–	0.459
CCC1CCCCN1CC(=O)Nc1cc(C)nn1-c1nc(C)cc(C)n1 (stereo unspecified)	7.31 µM (active)	–
O=C(NC(=S)N1CCCCCC1)c1ccccc1Cl	–	0.306
Cc1ccc(C)c(-n2c(SCC(=O)O)nc3sc4c(c3c2=O)CCCC4)c1	23.1 µM (active)	–
CC(=O)Oc1ccc2cc(-c3ccccc3)c(=O)oc2c1	–	0.306
CS/C(N)=N/N=C/c1cc(C)ccc1O	–	-0.857
C=CCn1nc([N+](=O)[O-])nc1Sc1cccc2cccnc12	–	1.16
COc1cc(/C=C2\CC(C(C)(C)C)C/C(=C\c3cc(OC)c(OC)c(OC)c3)C2=O)cc(OC)c1OC (stereo unspecified)	–	-2.33
CNC(=S)N/N=C1\CC(c2ccccc2)Oc2ccccc21 (stereo unspecified)	–	3.64
COc1ccc(-c2cc(C(F)(F)F)nc(SCC(=O)NCc3ccco3)n2)cc1OC	13 µM (active)	–
